Assay outcomes from PubChem BioAssay.
Most compounds without a hit are left out; they make up all but 5.3% or so of the library.
ALR inh – blocks human ALR sulfhydryl oxidase activity | P55789 | purified ALR, DTT oxidation, H2O2 HRP-luminol luminescence | inhibition, % (concentration not given with the values) | actives 3.8% (n = 290,000) | AID 485317;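 active = mean replicate inhibition above about 79%, with every replicate also reaching it, limit read from the data; inconclusive = only one of the two criteria met; inactive = mean below limit and not every replicate reaching it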
Target sequence (P55789 whole entry, looked up): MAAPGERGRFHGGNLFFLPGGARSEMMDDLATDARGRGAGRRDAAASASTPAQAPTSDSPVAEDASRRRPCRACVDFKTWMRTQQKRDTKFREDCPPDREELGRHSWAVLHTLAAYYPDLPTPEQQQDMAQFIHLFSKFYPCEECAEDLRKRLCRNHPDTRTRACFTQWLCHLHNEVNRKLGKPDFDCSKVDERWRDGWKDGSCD
PfM18AAP inh – PfM18AAP enzyme inhibition | inhibition, % at 7.35 µM | actives 1.2% (n = 290,000) | recombinant PfM18AAP, H-Glu-NHMec fluorogenic cleavage;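 active = inhibition above the campaign mean inhibition over all tested compounds plus 3 SD, cut at about 28% in these data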;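 note: 0% = plate median of test compound wells and 100% = 2 mM ZnCl2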
HIF activator – HIF pathway transcriptional activation; activation, % at 7.5 µM (by protocol); U2OS HRE-luciferase reporter, luminescence; normalized: DMSO 0%, desferrioxamine 100%; actives 0.32% (n = 300,000); AID 1910;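 active = mean activation of at least 10% of the iron chelator positive control signal, with at least half of replicates also reaching 10%; inconclusive = mean and replicate majority disagree about reaching 10%; inactive = mean and most replicates under 10%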
SUMO Mot1 rescue – SUMOylation pathway inhibition by Mot1-301 growth rescue; S. cerevisiae Mot1-301 growth rescue, ATP luminescence, 38.5C; percent above DMSO median, 100 means doubled; growth rescue, % at 18.8 µM; actives 1% (n = 320,000); AID 2716;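 active = every valid replicate shows activation above 250% relative to neutral control wells; inactive = the rest, any valid replicate at or below 250%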;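 note: OY570 slx delta 5 strain wells were the positive control but not used for scaling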
An asterisk follows results filed as active; i = inactive; ? = inconclusive; / = no result shown.

SMILES	ALR inh	PfM18AAP inh	HIF activator	SUMO Mot1 rescue
COc1cccc(CN2CCC(Oc3ccc(C(=O)N4CCCCC4)cc3)CC2)c1O	84.2*	-4.8	-0.5	0.7
Oc1c(C(c2cccs2)N2CCN(c3ccccc3)CC2)ccc2cccnc12 (centres undefined)	-4.6	1.3	/	143.5
COc1cccc(/C=N/NC(=O)CSc2ccccc2C)c1OC	-8.7	2.5	-0.5	-11.4
CC(C)=CC(=O)Nc1cccc(S(=O)(=O)NC2=NCCCCC2)c1	/	/	/	-3.1
CC(Sc1nc(N)cc(=O)[nH]1)C(=O)Nc1cccc(Cl)c1 (centres undefined)	-8.2	-3.5	-0.2	226.1
Cc1occc1C(=O)NNC(=O)Nc1ccc(Cl)c(Cl)c1	2.8	22.6	0.0	-0.5
O=c1c(-c2ccc(O)cc2)coc2c(C3O[C@H](CO)[C@@H](O)[C@H](O)[C@H]3O)c(O)ccc12 (some centres undefined)	99.0*	13.2	-0.2	-3.6
Cc1ccc(C)c(-n2c(-c3ccc4c(c3)OCO4)n[nH]c2=S)c1	82.7*	3.2	0.0	96.8
COc1ccc(CNC(=O)COc2cc3c(c4oc(=O)cc(C)c24)CCC(C)(C)O3)cc1OC	-16.7	4.0	0.0	334.3*
Cc1ccc(/C=N/NC(=S)N2CCOCC2)cc1	0.7	40.2*	1.3	-2.2
COc1ccccc1N1CCN(C(=O)C2=CC=CN3CCS(=O)(=O)N=C23)CC1	30.9	/	/	-11.6
CCCCC(=O)Nc1ccc(C)c(S(=O)(=O)N2CCCCCC2)c1	-1.5	/	/	21.8
COc1ccc(CCNC(=O)c2cccc(C(=O)NCCc3ccc(OC)cc3)n2)cc1	-5.0	/	-0.4	-2.8
O=c1ccsn1Cc1ccccc1	97.9*	32.7*	0.2	-49.4
COc1ccc(OC(C)C(=O)N2CCCc3ccccc32)cc1 (centres undefined)	-5.6	1.9	0.2	-43.1
COc1ccc(N2CCN(C(=O)Cc3ccc(OC)c(OC)c3)CC2)cc1	87.9*	4.7	-1.1	9.6
S=C(NN=C(C1CC1)C1CC1)Nc1ccccc1	97.2*	22.7	1.6	/
COc1ccccc1CNC(=O)Nc1cccs1	97.4*	16.5	0.4	-11.6
COc1cc(CNc2ccc(N3CCN(C(C)=O)CC3)cc2)ccc1OCc1ccccc1	99.2*	6.2	1.7	-5.8
O=C(Nc1nnc(-c2ccncc2)o1)c1ccccc1	87.0*	4.1	-2.3	-8.5
Cc1ccc(C(C[N+](=O)[O-])c2c(-c3ccccc3O)[nH][nH]c2=O)cc1 (centres undefined)	86.0*	14.4	0.0	271.6*
CC1CCCC(C)N1/N=C/c1ccccc1Br (centres undefined)	-6.6	-2.0	-12.3	-1.6
CCC(=O)NC(c1ccc(OC)cc1)c1cc(Cl)c2cccnc2c1O (centres undefined)	-2.6	-16.9	22.8*	234.8
COc1ccc(-c2csc(NC(=O)CSc3n[nH]c(C)n3)n2)cc1	/	-0.3	2.9	-9.8
Cc1ccc(CCNc2ccc3ccccc3c2)cn1	98.8*	-1.1	0.3	39.7
SMILES	ALR inh	PfM18AAP inh	HIF activator	SUMO Mot1 rescue
COc1cccc(-n2c(CNC(=O)OC(C)(C)C)n[nH]c2=S)c1	89.1*	11.1	-0.1	-6.2
O=C(CN(Cc1ccc(F)cc1)C(=O)CCC(=O)Nc1nccs1)NCc1ccccc1	-2.9	2.7	0.6	-8.7
COc1cc(Br)cc(C=Nc2cccc(C(F)(F)F)c2)c1O	/	3.4	1.2	326.3*
c1cn2cc(-c3ccc4c(c3)OCO4)nc2s1	94.7*	-4.5	2.1	-2.7
COc1ccccc1NCCC(=O)OCC(=O)NC1CC1	98.6*	6.4	0.0	-4.9
Cc1ccc(NCc2nnc(SCC(=O)N3CCCCC3)n2CC2CCCO2)c(C)c1 (centres undefined)	92.1*	6.7	-0.5	-2.1
CCC1(c2ccccc2)NC(=S)N(c2ccc(C)cc2)N1 (centres undefined)	93.7*	18.3	5.3	/
Cc1ccc2nc(-c3ccncc3)c(NC3CCCCC3)n2c1	11.7	1.6	452.0*	66.3
Clc1ccc(C(Cn2ccnc2)OCc2c(Cl)cccc2Cl)c(Cl)c1 (centres undefined)	-2.5	/	/	346.3*
COc1ccccc1N(CC(=O)NCCN1CCOCC1)S(=O)(=O)c1ccc(C)cc1	-21.0	/	-3.9	-6.8
O=c1cc(-c2ccccc2Cl)oc2cccc(O)c12	2.4	-0.3	-0.8	14.9
CC(C)Cc1nnc(NC(=O)CCC(=O)NC2CCCCC2)s1	-1.5	-2.4	-0.1	120.9
C=CC[n+]1c(C)csc1Nc1cccc(Br)c1	97.4*	2.9	0.0	-4.7
CC(C)Cn1c(-c2ccncc2)n[nH]c1=S	86.6*	17.9	-0.2	0.1
COc1cccc(C(=O)Nc2ccccc2N2CCCC2)c1	98.2*	-1.3	-0.2	6.7
Cc1nn(C(C)C(=O)NCc2cccs2)c(C)c1[N+](=O)[O-] (centres undefined)	-10.4	-13.4	-0.5	-10.8
CCS(=O)(=O)N1Cc2ccccc2CC1C(=O)N1CCN(c2ccccc2)CC1 (centres undefined)	97.8*	-4.8	-0.7	-2.4
CCOC(=O)Cc1cnc(NC(=O)CSc2nc(C)c(CC)c(=O)[nH]2)s1	99.1*	7.2	-0.7	-10.2
CC1CCCC(C)N1/N=C/c1cccc(Br)c1 (centres undefined)	-3.6	5.8	0.0	253.4
Cc1csc(/N=C/c2ccc([N+](=O)[O-])cc2)n1	84.8*	-8.9	/	4.6
O=C(CCN=C1NS(=O)(=O)c2ccccc21)Nc1ccc(Cl)cc1F	-2.1	/	/	3.1
CC(/C=C/c1ccccc1)=N\Nc1nc(-c2ccccc2)cs1	-2.9	7.7	/	0.6
O=C(CNS(=O)(=O)c1ccccc1)N/N=C/c1ccc(O)cc1	99.0*	9.5	0.0	-12.2
Brc1csc(C=Nc2ccc3c(c2)OCCOCCOCCOCCO3)c1	99.6*	8.5	-0.3	105.6
CCOc1ccccc1N=c1oc2cc(O)ccc2cc1C(=O)NCC1CCCO1 (centres undefined)	98.3*	-2.4	0.2	-4.2
SMILES	ALR inh	PfM18AAP inh	HIF activator	SUMO Mot1 rescue
CCOC(=O)c1ccc(NC(=O)CSc2nc(=O)n3cccc(C)c3n2)cc1	35.5	/	-0.4	239.7
COc1ccccc1C(=O)NCCC(=O)N1CCCC(C)C1 (centres undefined)	-1.4	-1.7	-0.2	14.8
C/C(=N\N=C(N)N)c1ccc(C)c(C)c1	-0.7	-4.6	0.1	3.9
CCN(C(=O)CSc1nc(C)cc(=O)[nH]1)C1CCCCC1	/	/	/	-3.9
COC(=O)/C(=C\c1ccc2c(c1)c1ccccc1n2C)NC(=O)c1ccccc1	-0.7	-4.1	1.6	-2.0
O=C(CSc1nccc(=O)[nH]1)Nc1ccc(F)c(Cl)c1	99.5*	5.7	-0.5	-3.9
CSc1cccc(CN2CCCC(C(=O)Nc3cccc(-n4cccn4)c3)C2)c1 (centres undefined)	2.1	-8.5	-0.7	87.6
C#CNC(=O)C1(CC=C)CCNCC1	4.8	/	-0.7	7.1
COc1ccc(NC(=O)CCNS(=O)(=O)c2cc(Br)cnc2N)cc1OC	-24.6	4.5	-0.9	-0.4
Cc1ccccc1NC(=O)Cn1c(=O)oc2ccccc21	-2.2	2.8	-1.1	-10.9
